Results on 7 molecules are retold here after PubChem BioAssay (Tox21).

Values joined by “and” are separate entries in the source; they are usually repeats but may differ in a detail not shown here. Equal entries are not always repeated. Records with an inconclusive call do not appear. A structure can be active in one record and inactive in another. Active and inactive are the calls of the source. Unless noted, calls follow the shape of the full dose curve.

Assay [1] can be described thus: Nuclear factor erythroid 2-related factor 2/antioxidant responsive element (Nrf2/ARE) small molecule agonists: qHTS cell viability counter screen in human keratinocytes (AID 1919968; active = well fitted curve in the direction sought with a large enough effect in the repeat runs; an effect the other way counts as inactive or inconclusive; also: nearly all actives have a fitted effect of over 55% in size; also: potency is read from the fitted curve at half-maximal effect). An outline of the steps:
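Viability counter-screen: KeratinoSens reporter cells, DMSO-delivered compounds, 23 h at 37 C, CellTiter-Fluor fluorescence.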
In general terms: qHTS replaces the single test concentration by a dilution series.

Assay [2] is described as follows: Nuclear factor erythroid 2-related factor 2/antioxidant responsive element (Nrf2/ARE) small molecule agonists: luciferase reporter gene qHTS assay in human keratinocytes (AID 1919969). Also: nearly all actives have a fitted effect of over 35% in size. In general terms: In a reporter assay the amount or activity of a reporter protein is the signal.
The target in assay [3] is Gonadotropin-releasing hormone receptor (Homo sapiens) (UniProt P30968). Description: Human gonadotropin-releasing hormone receptor (GnRHR) small molecule agonists, calcium flux assay in GnRHR-HEK293 cells (AID 1920063). Also: nearly all actives have a fitted effect of over 35% in size. The procedure, abridged: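 Tox21-format agonist screen using human GnRHR-expressing HEK293 cells and a fluorescent calcium dye; kinetic 3-min fluorescence reading after compound addition, 15-point concentration series run in triplicate.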
Sequence of Gonadotropin-releasing hormone receptor (Homo sapiens) (P30968 whole entry, looked up): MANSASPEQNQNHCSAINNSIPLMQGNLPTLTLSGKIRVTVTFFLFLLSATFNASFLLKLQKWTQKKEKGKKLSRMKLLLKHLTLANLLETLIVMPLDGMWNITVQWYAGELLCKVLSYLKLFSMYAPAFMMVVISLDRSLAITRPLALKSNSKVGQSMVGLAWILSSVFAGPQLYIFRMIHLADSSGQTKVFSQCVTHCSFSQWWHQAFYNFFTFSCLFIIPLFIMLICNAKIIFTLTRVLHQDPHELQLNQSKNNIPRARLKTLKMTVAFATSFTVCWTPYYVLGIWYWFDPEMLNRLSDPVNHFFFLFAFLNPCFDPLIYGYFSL

The target of assay [4] is KiSS-1 receptor (Homo sapiens) (UniProt Q969F8). Briefly: Human kisspeptin (KISS1R) small molecule agonists, calcium flux assay in KISS1R-HEK293 cells (AID 1920064; active = well fitted curve in the direction sought with a large enough effect in the repeat runs; an effect the other way counts as inactive or inconclusive). The procedure, abridged:
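Intracellular calcium mobilization in KISS1R-HEK293 cells was recorded by fluorescence (Ex/Em 480/540) for 3 min following compound addition to cells pre-loaded 1 h with calcium dye.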
On the technique in general: A change in cytosolic calcium serves as a functional read-out for many receptors and channels.

A short description of assay [5]: G protein-coupled receptor (GPCR) small molecule agonists, calcium flux assay: HEK293 wild type cell line counter screen (AID 1920065). An outline of the steps: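 In this agonist-mode screen, ATP is the positive control and DMSO the vehicle. Cells grow 18 h before a 1 h dye incubation at 37 C; signal is taken at Ex/Em 480/540 over 3 min.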
Assay [6] is described as follows: p53 small molecule agonists, cell-based qHTS assay with human liver microsomes (AID 1963577). The procedure, abridged:
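p53RE-bla reporter cells were pre-incubated 5 h at 37 C, then treated with compounds plus human liver microsomes (0.5 mg/mL final) and NADPH (0.5 mg/mL final) for 16 h at 37 C. Beta-lactamase activity was read by LiveBLAzer fluorescence after 2 h at room temperature.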

A short description of assay [7]: p53 small molecule agonists, cell-based qHTS assay with rat liver microsomes (AID 1963578). The procedure, abridged:
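p53RE-bla cells were exposed to compounds together with rat liver microsomes (0.5 mg/mL final) and NADPH (0.5 mg/mL final) for 16 h at 37 C, then read by LiveBLAzer beta-lactamase fluorescence after 2 h at room temperature.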

Assay [8] in a line: p53 small molecule agonists, cell-based qHTS assay with human liver microsomes: qHTS cell viability counter screen (AID 1963579). Also: nearly all actives have a fitted effect of over 45% in size. Also: potency is read from the fitted curve at half-maximal effect. An outline of the steps:
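p53RE-bla cells (4,000/well) were pre-incubated 5 h at 37 C, then given compounds in DMSO plus human liver microsomes (0.5 mg/mL final) and NADPH (0.5 mg/mL final) for 16 h at 37 C. Viability was read by CellTiter-Glo luminescence.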

Assay [9] is described as follows: p53 small molecule agonists, cell-based qHTS assay with rat liver microsomes: qHTS cell viability counter screen (AID 1963580). Also: nearly all actives have a fitted effect of over 45% in size. An outline of the steps: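 p53RE-bla HCT-116 cells were exposed 16 h at 37 C to compounds with rat liver microsomes (0.5 mg/mL) and NADPH (0.5 mg/mL). Viability was measured in the same wells as ATP content by CellTiter-Glo luminescence.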

Assay [10] in a line: p53 small molecule agonists, cell-based qHTS assay: qHTS cell viability counter screen (AID 1963581). Also: nearly all actives have a fitted effect of over 45% in size. An outline of the steps:
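Compounds are pinned onto HCT-116 p53RE-bla cells and left 16 h at 37 C. Following the reporter FRET read, ATP is quantified by CellTiter-Glo luminescence after 30 min at room temperature.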

The nature of assay [11]: p53 small molecule agonists, cell-based qHTS assay (AID 1963582; active = well fitted activation curve with a large enough effect in the signal ratio in the repeat runs, not every such curve was filed as active; the % refers to the signal ratio). An outline of the steps:
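Agonist activity was scored from beta-lactamase FRET fluorescence in p53RE-bla cells treated 16 h at 37 C with compounds in DMSO, substrate incubation being 2 h at room temperature.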

In assay [12] the target is 5-hydroxytryptamine receptor 2A (Homo sapiens) (UniProt P28223). Briefly: 5-hydroxytryptamine receptor 2A (HTR2A) small molecule agonists, cell-based qHTS assay (AID 1963587). Also: nearly all actives have a fitted effect of over 30% in size. The procedure, abridged:
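CHO cells stably expressing human HTR2A, plated 18 h, loaded with calcium dye 1 h at 37 C. Agonist mode: compounds added and intracellular calcium fluorescence recorded kinetically for 2 min at 1 sec intervals.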

In assay [13] the target is Muscarinic acetylcholine receptor M1 (Homo sapiens) (UniProt P11229). Briefly: Cholinergic receptor muscarinic 1 (CHRM1) small molecule antagonists, cell-based qHTS assay (AID 1963588). Also: nearly all actives have a fitted effect of over 40% in size. The procedure, abridged:
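CHRM1-CHO calcium-flux assay, antagonist mode. Cells were seeded 18 h, dye-loaded 1 h at 37 C and given compound for 5 min at RT, then acetylcholine was added at 50nM. FDSS fluorescence was read 3 min; 15 concentrations, three runs.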

Assay [14] has the same target. Description: Cholinergic receptor muscarinic 1 (CHRM1) small molecule agonists, cell-based qHTS assay (AID 1963589). Also: nearly all actives have a fitted effect of over 35% in size. The procedure, abridged:
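Stable CHRM1-CHO cells (human receptor) were incubated 18 h, dye-loaded for 1 h at 37 C and exposed to test compounds for agonist activity, with calcium-dependent fluorescence followed kinetically.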

A short description of assay [15]: cAMP Responsive Elements (CRE) small molecule agonists, cell-based qHTS assay (AID 1963590). An outline of the steps: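 FRET-based beta-lactamase readout (LiveBLAzer B/G, 2 h RT) quantified CRE activation in HEK 293T CRE-bla cells after 3 h treatment with DMSO-dissolved compounds.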
Assay [16] can be described thus: cAMP Responsive Elements (CRE) small molecule antagonists, cell-based qHTS assay (AID 1963591; active = well fitted inhibition curve with a large enough effect in the signal ratio in the repeat runs, not every such curve was filed as active; the % refers to the signal ratio). An outline of the steps: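 qHTS in CRE-bla HEK 293T cells: compound in DMSO, then 0.25 uM NKH477 (final), 3 h at 37 °C/5% CO2; beta-lactamase FRET read-out after 2 h substrate incubation.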
In assay [17] the target is Beta-2 adrenergic receptor (Homo sapiens) (UniProt P07550). Description: Adrenergic beta2 receptor (ADRB2) small molecule agonists, cell-based qHTS assay (AID 1963593).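 Also: CHO cells stably overexpressing human ADRB2.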 The procedure, abridged:
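CHO cells stably over-expressing ADRB2 were plated overnight at 37C, then dosed with compounds plus a stimulation mix containing 100uM IBMX and 25uM Ro-20-1724 for 0.5hr at room temperature. cAMP was measured by HTRF competition, 1hr.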

For assay [18], the target named is D(2) dopamine receptor (Homo sapiens) (UniProt P14416). Briefly: Dopamine D2 receptor (DRD2) small molecule agonists, cell-based qHTS assay (AID 1963594). Also: nearly all actives have a fitted effect of over 35% in size. The procedure, abridged: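 HEK293 cells stably expressing human DRD2, pre-treated with PDE inhibitor Ro20-1724 (0.1 mM final) and compound 10 min at room temperature, then stimulated with NKH477 (200nM […]) for 30 min. cAMP read by HTRF (665/620 nm).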
Sequence of D(2) dopamine receptor (Homo sapiens) (P14416 whole entry, looked up): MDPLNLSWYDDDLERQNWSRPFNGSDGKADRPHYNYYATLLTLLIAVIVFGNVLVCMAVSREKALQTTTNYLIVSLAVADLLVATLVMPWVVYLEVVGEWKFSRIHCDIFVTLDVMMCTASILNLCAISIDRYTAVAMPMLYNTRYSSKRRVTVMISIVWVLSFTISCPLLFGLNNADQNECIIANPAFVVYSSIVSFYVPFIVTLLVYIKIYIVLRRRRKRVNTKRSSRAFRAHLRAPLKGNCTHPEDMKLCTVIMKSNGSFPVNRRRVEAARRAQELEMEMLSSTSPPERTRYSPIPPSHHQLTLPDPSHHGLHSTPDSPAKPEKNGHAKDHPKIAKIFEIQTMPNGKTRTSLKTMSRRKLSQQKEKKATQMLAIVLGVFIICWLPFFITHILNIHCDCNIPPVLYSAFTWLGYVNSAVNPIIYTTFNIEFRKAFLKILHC

For assay [19] the target is unchanged. Description: Dopamine D2 receptor (DRD2) small molecule antagonists, cell-based qHTS assay (AID 1963595; active = well fitted inhibition curve with a large enough effect in the signal ratio in the repeat runs, with a control signal flat; the % refers to the signal ratio). The procedure, abridged:
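Cells were plated and grown for 24 h at 37 °C. Ro20-1724 (0.1 mM final) went in first, then compound for 10 min. NKH477 (200 nM) with quinpirole (12 nM) followed for 30 min at RT, then HTRF detection reagents for 1 h.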

The target in assay [20] is Beta-2 adrenergic receptor (Homo sapiens) (UniProt P07550). Description: Adrenergic beta2 receptor (ADRB2) small molecule antagonists, cell-based qHTS assay (AID 1963592). Also: series mostly up to about 92 µM; nearly all actives have a fitted effect of over 50% in size. The procedure, abridged:
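Cells (CHO, stable ADRB2 overexpression) incubated 18-20hr at 37C; compounds added from DMSO; agonist mix (1nM isoproterenol, 100uM IBMX, 25uM Ro-20-1724) added; 0.5hr RT; d2-cAMP and anti-cAMP-cryptate added; 1hr RT; 665/615 nm read.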

Sequence of KiSS-1 receptor (Homo sapiens) (Q969F8 whole entry, looked up): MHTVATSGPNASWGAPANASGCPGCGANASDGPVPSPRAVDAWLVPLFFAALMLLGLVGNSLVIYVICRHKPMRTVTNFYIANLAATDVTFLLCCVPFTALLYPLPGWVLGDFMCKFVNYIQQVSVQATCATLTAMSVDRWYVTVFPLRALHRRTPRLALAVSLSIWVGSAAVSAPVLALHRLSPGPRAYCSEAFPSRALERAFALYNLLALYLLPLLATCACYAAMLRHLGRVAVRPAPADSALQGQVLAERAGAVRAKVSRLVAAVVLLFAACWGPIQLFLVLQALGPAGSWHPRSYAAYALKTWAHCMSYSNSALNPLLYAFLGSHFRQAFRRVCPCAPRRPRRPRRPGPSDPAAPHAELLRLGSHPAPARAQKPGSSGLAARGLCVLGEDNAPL
Sequence of Beta-2 adrenergic receptor (Homo sapiens) (P07550 whole entry, looked up): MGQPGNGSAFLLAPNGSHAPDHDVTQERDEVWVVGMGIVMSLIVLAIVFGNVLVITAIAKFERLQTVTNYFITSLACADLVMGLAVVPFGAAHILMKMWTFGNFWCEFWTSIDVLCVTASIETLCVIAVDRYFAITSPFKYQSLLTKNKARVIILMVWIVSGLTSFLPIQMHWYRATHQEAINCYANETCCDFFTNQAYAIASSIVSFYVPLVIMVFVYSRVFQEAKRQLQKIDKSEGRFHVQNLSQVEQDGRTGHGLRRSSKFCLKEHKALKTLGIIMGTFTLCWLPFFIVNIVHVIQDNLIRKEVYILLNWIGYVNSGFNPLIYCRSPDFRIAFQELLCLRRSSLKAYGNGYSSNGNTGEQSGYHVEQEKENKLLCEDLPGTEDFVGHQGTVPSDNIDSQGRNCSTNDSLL
Sequence of 5-hydroxytryptamine receptor 2A (Homo sapiens) (P28223 whole entry, looked up): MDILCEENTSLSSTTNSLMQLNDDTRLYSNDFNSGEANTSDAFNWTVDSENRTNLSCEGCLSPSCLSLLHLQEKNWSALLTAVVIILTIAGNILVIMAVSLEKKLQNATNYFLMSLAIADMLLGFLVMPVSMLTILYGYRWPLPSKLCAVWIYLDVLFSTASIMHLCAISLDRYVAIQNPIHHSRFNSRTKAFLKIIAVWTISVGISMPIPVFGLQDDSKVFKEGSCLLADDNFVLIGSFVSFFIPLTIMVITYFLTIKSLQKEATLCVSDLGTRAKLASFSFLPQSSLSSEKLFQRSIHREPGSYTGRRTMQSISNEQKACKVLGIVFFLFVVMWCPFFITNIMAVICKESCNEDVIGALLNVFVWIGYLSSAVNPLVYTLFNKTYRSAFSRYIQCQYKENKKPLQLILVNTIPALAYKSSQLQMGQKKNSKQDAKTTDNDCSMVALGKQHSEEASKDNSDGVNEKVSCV
Sequence of Muscarinic acetylcholine receptor M1 (Homo sapiens) (P11229 whole entry, looked up): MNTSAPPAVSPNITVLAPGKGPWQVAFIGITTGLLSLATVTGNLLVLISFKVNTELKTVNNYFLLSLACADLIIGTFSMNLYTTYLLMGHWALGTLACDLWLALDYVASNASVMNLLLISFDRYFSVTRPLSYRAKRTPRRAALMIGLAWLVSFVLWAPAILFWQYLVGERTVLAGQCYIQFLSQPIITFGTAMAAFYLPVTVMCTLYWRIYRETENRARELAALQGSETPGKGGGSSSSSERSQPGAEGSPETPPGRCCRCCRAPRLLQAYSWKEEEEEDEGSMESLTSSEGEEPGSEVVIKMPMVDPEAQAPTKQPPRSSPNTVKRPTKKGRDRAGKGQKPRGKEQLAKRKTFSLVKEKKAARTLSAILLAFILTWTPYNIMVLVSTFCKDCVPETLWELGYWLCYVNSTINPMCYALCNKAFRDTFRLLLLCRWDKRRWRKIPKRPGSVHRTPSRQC

`CCCCCCCCc1ccc(Nc2ccc(CCCCCCCC)cc2)cc1`: the Potency entry in assay [1], in assay [2], in assay [3], in assay [4], in [5] and in assay [6] was “inactive” each time. Moreover, the Potency entry in assay [7], in assay [8], in assay [9], in assay [10], in assay [11] and in [12] was “inactive” each time. Also, the Potency result in assay [13], in assay [14], in assay [15], in assay [16], in [17] and in [18] was “inactive” each time. For the same molecule, in assay [19], the Potency entry is “inactive”.

`CC(=O)O[C@]1(C(C)=O)CC[C@H]2[C@@H]3C=C(C)C4=CC(=O)CC[C@]4(C)[C@H]3CC[C@@]21C`: the Potency entry in assay [1], in assay [2], in assay [3], in [4], in assay [5] and in assay [6] was “inactive” in each case. In addition, the Potency entry in assay [7], in assay [8], in assay [9], in [10], in [11] and in [20] was “inactive” each time. Besides, the Potency result in assay [17], in assay [18] and in [19] was “inactive” throughout.

Regarding `CC(C)(C)CC(C)(C)c1ccc(OCCOCC[N+](C)(C)Cc2ccccc2)cc1`, the Potency in assay [1] is 24.3 µM (active) and 10.6 µM (active); in [8], 20.4 µM (active) and inactive. In addition, the Potency result in [2], in [3], in assay [4], in assay [5], in assay [6] and in [7] was “inactive” in each case. Also, the Potency entry in assay [9], in assay [10], in [11], in assay [16] and in assay [18] was “inactive” each time.

On to `C=C1C[C@H]2[C@@H]3C=C(C)C4=CC(=O)CC[C@]4(C)[C@H]3CC[C@]2(C)[C@@]1(OC(C)=O)C(C)=O`, for which the Potency entry in assay [1], in [2], in assay [3], in [4], in assay [5] and in [6] was “inactive” each time. The Potency result in assay [7], in [8], in assay [9], in [10], in assay [11] and in assay [12] was “inactive” throughout. Besides, the Potency entry in [13], in assay [14], in assay [20], in [18] and in assay [19] was “inactive” throughout.

As to `CCCCCCCCSCCO`, the Potency result in assay [1], in assay [2], in assay [3], in assay [4], in assay [5] and in [6] was “inactive” in each case. Moreover, the Potency entry in assay [7], in assay [8], in assay [9], in [10], in [12] and in assay [13] was “inactive” each time. Besides, the Potency entry in assay [14], in assay [15], in assay [16], in assay [20], in [17] and in [18] was “inactive” throughout. In assay [19], the Potency result was “inactive”.

As for `FC(F)(F)c1cccc(Cl)c1`, the Potency entry in [1], in assay [2], in [3], in assay [4], in [5] and in assay [6] was “inactive” throughout. Moreover, the Potency result in assay [7], in [8], in assay [9], in [10], in assay [11] and in [13] was “inactive” in each case. The Potency entry in [14], in assay [16], in [20], in [18] and in assay [19] was “inactive” in each case.

Take `C=CC(=O)CC`: the Potency entry in assay [1], in assay [2], in assay [3], in [4], in assay [5] and in [6] was “inactive” in each case. The Potency entry in assay [7], in [8], in [9], in [10], in assay [12] and in assay [13] was “inactive” in each case. Also, the Potency entry in [14], in assay [15], in assay [16], in assay [20], in assay [17] and in [18] was “inactive” in each case. For the same molecule, in assay [19], the Potency entry was “inactive”.
